High-throughput results as filed in PubChem BioAssay.
B2AR arrestin: agonists driving beta-arrestin recruitment to human beta2-adrenergic receptor; P07550; beta-arrestin recruitment to beta2AR, cell-based reporter; Potency, µM (doses to about 46.1 µM), hits mostly activators; 330,000 tested, 0.02% active; AID 492947; active = well fitted activation curve with a large enough effect; inconclusive = small, poorly fitted or top-dose-only effect; note: nearly all actives have a fitted effect of over 65% in size
DRD3 agonist: agonists of human D3 dopamine receptor. P35462. D3R DiscoveRx beta-arrestin cells, luminescence, 90 min. max activation, %. 410,000 tested, 0.58% active. AID 652048; in the data active = max activation above about 30%
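Cells at 1500/well, incubated overnight, then treated with pinned compounds (dopamine as control) for 90 min at 37 degrees C. DiscoveRx reagent added for 30 - 60 minutes at room temperature; luminescence read.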
D3 antag: blocks the human D3 dopamine receptor; D3R cells, DiscoveRx beta-arrestin luminescence, antagonist mode; active compounds read low; max response, negative = inhibition, %; P35462; 360,000 tested, 2.5% active; in the data active = max response below about -50%; inconclusive = no clear call, values can overlap the other calls
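Cells expressing the human receptor were seeded at 1500 cells/well, incubated overnight at 37 degrees C in 5% CO2, then exposed to library compounds with dopamine controls for 90 minutes at 37 degrees C before luminescent detection.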
TSHR antag: antagonists of human thyroid stimulating hormone receptor; TSHR-expressing cells, TSH-stimulated cAMP HTRF, 2 h; active compounds read low; 330,000 tested, 0.2% active; activity change, negative = inhibition, % at 11.5 µM; P16473;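 active = activity change below a set negative limit, meaning inhibition stronger than a set level, cut at about -70% in these data; inconclusive = activity change between two set negative limits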
Target sequence (P16473 whole entry, looked up): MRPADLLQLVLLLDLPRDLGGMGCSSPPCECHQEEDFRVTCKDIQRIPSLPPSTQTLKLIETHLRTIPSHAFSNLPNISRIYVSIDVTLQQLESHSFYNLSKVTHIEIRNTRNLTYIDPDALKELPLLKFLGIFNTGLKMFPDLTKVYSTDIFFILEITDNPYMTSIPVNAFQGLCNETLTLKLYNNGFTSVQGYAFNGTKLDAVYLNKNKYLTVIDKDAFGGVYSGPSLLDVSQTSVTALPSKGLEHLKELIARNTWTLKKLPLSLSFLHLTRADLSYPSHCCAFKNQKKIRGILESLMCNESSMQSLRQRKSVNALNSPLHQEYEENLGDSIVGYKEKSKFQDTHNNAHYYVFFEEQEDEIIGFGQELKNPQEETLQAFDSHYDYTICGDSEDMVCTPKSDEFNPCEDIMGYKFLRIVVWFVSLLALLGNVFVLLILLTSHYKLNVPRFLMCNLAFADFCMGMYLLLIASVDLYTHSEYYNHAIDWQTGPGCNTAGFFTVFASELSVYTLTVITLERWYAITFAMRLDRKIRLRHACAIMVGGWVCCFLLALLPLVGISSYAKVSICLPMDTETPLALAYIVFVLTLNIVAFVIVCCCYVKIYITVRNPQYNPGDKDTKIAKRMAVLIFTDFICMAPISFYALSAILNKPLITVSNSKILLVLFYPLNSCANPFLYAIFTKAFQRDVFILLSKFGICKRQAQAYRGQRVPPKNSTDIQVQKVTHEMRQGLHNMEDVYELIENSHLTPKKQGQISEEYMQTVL
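Read-out is FRET at 665 nm (cryptate excitation 337 nm) from a cryptate-tagged anti-cAMP antibody, competed by cell cAMP against cAMP-d2. Compounds are tested on freshly harvested TSHR cells challenged with 4nM TSH (EC80) for 2 hours at 37 deg C.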
Hits are given with their value; – = inactive; ? = inconclusive; · = no result shown. Only some compounds are listed: those with a hit (about 2.9% of all), similar ones and a draw of the others.

SMILES	B2AR arrestin	DRD3 agonist	D3 antag	TSHR antag
CN1CCc2nc(SCC(=O)Nc3cccc(F)c3)c(C#N)c(-c3cccs3)c2C1	–	–	-50.3	–
Cc1ccc(N(CC(=O)Nc2ccc3c(c2)OCCO3)S(C)(=O)=O)cc1	–	–	-89	–
CCOC(=O)C12CC1/C(=N/O)c1ccccc1O2 (stereo not given)	·	·	·	–
Cc1ccc(S(=O)(=O)Nc2cc3c(cc2NCc2ccccc2)n(C)c(=O)n3C)c(C)c1	·	–	·	·
COc1ccc(-c2nc(NC(=O)c3cc(C(C)(C)C)nn3C)sc2C)cc1	–	39.7	–	?
Oc1c(C=NCc2ccncc2)sc2ccccc12	–	–	-100.5	–
CN(Cc1ccc(Cl)cc1)C(CCc1ccccc1)C(=O)NC1CCCCC1 (stereo not given)	·	–	-60.3	·
CC(=O)N1CCOc2cc(S(=O)(=O)NCc3ccc(C)cc3)c(C)cc21	·	–	·	·
COc1cccc(NC(=O)Cn2c(=O)n(-c3ccccc3)c(=O)c3c2c2cc(OC)ccc2n3C)c1	·	–	·	·
CC(=O)Nc1ccccc1-c1nc2ccccc2n(CC(=O)c2ccc(C)c(C)c2)c1=O	·	–	·	·
Cc1ccc(Cl)cc1-c1cc(C(=O)Nc2ccc(F)cc2)[nH]n1	·	–	-85	·
COc1ccccc1NC(=O)CC1SC(=N)N(c2ccccc2)C1=O (stereo not given)	–	–	–	–
O=C(N/N=C/c1cc(Cl)cc([N+](=O)[O-])c1O)c1cc(-c2ccccn2)nc2ccccc12	–	–	-61	–
CC(C)COc1cccc(C(=O)Nc2ccc(-c3nc4ncccc4o3)cc2)c1	·	–	·	·
CC(CN1CCN(C)CC1)OC(=O)c1ccc(F)cc1 (stereo not given)	–	–	–	–
Cc1ccc(C(=O)c2oc3ccccc3c2NC(=O)COc2ccccc2C)cc1	·	–	·	·
COc1ccccc1N1CCN(CC(=O)Nc2cc(F)ccc2C)CC1	–	–	-83	–
CCOC(=O)C1=C(O)c2ccccc2C(=O)/C1=C\c1ccc(CC)cc1	–	–	-69.9	–
CCN1C(=O)[C@H]2[C@@H](c3ccc(C)cc3)N3C(=O)N(c4ccc(C)cc4)C(=O)[C@@]3(Cc3ccccc3)[C@H]2C1=O	–	48.3	–	–
O=C(CCSc1ccc(Cl)cc1)c1ccco1	–	–	–	–
COc1ccc2c(CNCc3ccco3)c(C(=O)O)n(Cc3ccc(F)cc3Cl)c2c1	·	–	·	·
Cc1csc2ncnc(NC3CCN(Cc4ccccc4)CC3)c12	–	–	-90	–
CN1CCc2nc(SCC(=O)Nc3ccc(OC(F)(F)F)cc3)c(C#N)c(-c3cccs3)c2C1	–	–	?	–
Cc1cccc(C)c1NC(=O)C(c1ccc(C#N)cc1)n1c(=O)c(-c2ccccc2)nc2ccccc21 (stereo not given)	·	–	-60	·
Cc1[nH]nc(SCC(=O)N2CCC(C)CC2)c1[N+](=O)[O-]	–	–	-51	–
SMILES	B2AR arrestin	DRD3 agonist	D3 antag	TSHR antag
Cc1cc(CN2CCN(c3cccc(C)c3C)CC2)cs1	·	–	·	·
COc1ccccc1N1CCN(Cc2cccc(OC)c2OC)CC1	–	–	–	–
O=C1c2cccc(O)c2C(=O)c2c(O)cccc21	–	–	·	–
Cc1nc(-c2ccc(OCC(C)C)c(C#N)c2)sc1C(=O)O	·	–	·	·
COc1ccc(CNC2CCN(Cc3ccccc3)CC2)cc1	–	–	–	–
CC(=O)c1ccc(OCC(O)CN2CCc3ccccc3C2)cc1 (stereo not given)	–	–	-83.7	–
Cc1nc(NCc2ccco2)c2c3c(sc2n1)CCC3	–	–	–	–
COc1cccc(-c2nc3c(c(C)nn3-c3ccccc3)c3cc(OC)c(OC)cc23)c1	·	–	·	·
O=C(Cc1cccs1)NC1CC(=O)N(c2ccccc2)C1 (stereo not given)	·	–	·	·
COc1ccc(/C=C/C(=O)c2ccc(OC)cc2OC)c(OC)c1	–	34.9	–	–
O=C(C(c1ccccc1)N1CCOCC1)N1CCOCC1 (stereo not given)	·	–	–	·
O=C(NC1CC2CCCC(C1)N2Cc1ccccc1)c1ccc([N+](=O)[O-])cc1 (stereo not given)	–	–	-89	–
